Assay results as given in article PMC5540273 (PLoS ONE, 2017).

How the values were obtained:
Details in all cases: concentration: 1 μM, replicates: in singlicate; n = 1
MTOR = test system: MTOR
MUSK = test system: MUSK
MYLK2 = test system: MYLK2
MYLK4 = test system: MYLK4
MYLK = test system: MYLK
MYO3A = test system: MYO3A
MYO3B = test system: MYO3B
NDR1 = test system: T1, NDR1
T1 construct: gene STK38

NDR2 = test system: NDR2
NEK10 = test system: NEK10
NEK11 = test system: NEK11
NEK1 = test system: NEK1
NEK2 = test system: NEK2
NEK3 = test system: NEK3
NEK4 = test system: NEK4
NEK5 = test system: NEK5
NEK6 = test system: NEK6
NEK7 = test system: NEK7
NEK9 = test system: NEK9
NIK = test system: T2, NIK
T2 construct: gene MAP3K14
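Note: KINOMEscan kinase panel screen.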

O=C(Nc1cccc(-c2nn3ncccc3c2-c2ccnc(Nc3ccccc3)n2)c1)c1c(F)cccc1F [GSK198271]
%Inh (MTOR): 10%
%Inh (MUSK): 4%
%Inh (MYLK2): 0%
%Inh (MYLK4): 0%
%Inh (MYLK): 7%
%Inh (MYO3A): 6%
%Inh (MYO3B): 30%
%Inh (NDR1): 11%
%Inh (NDR2): 0%
%Inh (NEK10): 0%
%Inh (NEK11): 0%
%Inh (NEK1): 3%
%Inh (NEK2): 21%
%Inh (NEK3): 11%
%Inh (NEK4): 4%
%Inh (NEK5): 0%
%Inh (NEK6): 0%
%Inh (NEK7): 0%
%Inh (NEK9): 8%
%Inh (NIK): 0%

Cl.Cl.NCC(NC(=O)c1cc(-c2ccccc2)c(-c2ccnc3[nH]ccc23)s1)c1ccccc1 (stereo not drawn) [GSK1321561]
%Inh (MTOR): 0%
%Inh (MUSK): 13%
%Inh (MYLK2): 17%
%Inh (MYLK4): 94.9%
%Inh (MYLK): 26%
%Inh (MYO3A): 14%
%Inh (MYO3B): 0%
%Inh (NDR1): 24%
%Inh (NDR2): 16%
%Inh (NEK10): 25%
%Inh (NEK11): 6%
%Inh (NEK1): 0%
%Inh (NEK2): 8%
%Inh (NEK3): 0%
%Inh (NEK4): 0%
%Inh (NEK5): 6%
%Inh (NEK6): 0%
%Inh (NEK7): 0%
%Inh (NEK9): 13%
%Inh (NIK): 17%

CN1CCN(Cc2cccc(-c3ccc4c(Nc5ccc(Oc6ccccc6)cc5)ccnc4c3)c2)CC1 [GW578342]
%Inh (MTOR): 15%
%Inh (MUSK): 17%
%Inh (MYLK2): 0%
%Inh (MYLK4): 0%
%Inh (MYLK): 13%
%Inh (MYO3A): 28%
%Inh (MYO3B): 0%
%Inh (NDR1): 14%
%Inh (NDR2): 25%
%Inh (NEK10): 0%
%Inh (NEK11): 28%
%Inh (NEK1): 0%
%Inh (NEK2): 0%
%Inh (NEK3): 3%
%Inh (NEK4): 0%
%Inh (NEK5): 0%
%Inh (NEK6): 0%
%Inh (NEK7): 0%
%Inh (NEK9): 16%
%Inh (NIK): 24%

C[C@@H](Oc1cc(-n2cnc3cc(-c4ccnc(NCCS(C)(=O)=O)c4)ccc32)sc1C(N)=O)c1ccccc1Cl [GSK907232]
%Inh (MTOR): 2%
%Inh (MUSK): 30%
%Inh (MYLK2): 53%
%Inh (MYLK4): 2%
%Inh (MYLK): 10%
%Inh (MYO3A): 13%
%Inh (MYO3B): 0%
%Inh (NDR1): 0%
%Inh (NDR2): 0%
%Inh (NEK10): 0%
%Inh (NEK11): 0%
%Inh (NEK1): 72%
%Inh (NEK2): 98.8%
%Inh (NEK3): 3%
%Inh (NEK4): 0%
%Inh (NEK5): 89%
%Inh (NEK6): 4%
%Inh (NEK7): 12%
%Inh (NEK9): 74%
%Inh (NIK): 0%

C[C@@H]1CC[C@@H](C(=O)Nc2ccccc2)CN1c1cc(-c2ccc3c(N)n[nH]c3c2)nc(N)n1 [GSK2286062]
%Inh (MTOR): 0%
%Inh (MUSK): 0%
%Inh (MYLK2): 0%
%Inh (MYLK4): 5%
%Inh (MYLK): 15%
%Inh (MYO3A): 33%
%Inh (MYO3B): 0%
%Inh (NDR1): 13%
%Inh (NDR2): 0%
%Inh (NEK10): 7%
%Inh (NEK11): 0%
%Inh (NEK1): 1%
%Inh (NEK2): 0%
%Inh (NEK3): 4%
%Inh (NEK4): 0%
%Inh (NEK5): 7%
%Inh (NEK6): 0%
%Inh (NEK7): 0%
%Inh (NEK9): 8%
%Inh (NIK): 0%

CCCCc1nn2ncccc2c1-c1ccnc(Nc2ccc(N3CCN(C)CC3)cc2)n1 [GW684941]
%Inh (MTOR): 16%
%Inh (MUSK): 98.2%
%Inh (MYLK2): 41%
%Inh (MYLK4): 26%
%Inh (MYLK): 4%
%Inh (MYO3A): 0%
%Inh (MYO3B): 0%
%Inh (NDR1): 18%
%Inh (NDR2): 0%
%Inh (NEK10): 65%
%Inh (NEK11): 62%
%Inh (NEK1): 0%
%Inh (NEK2): 53%
%Inh (NEK3): 9%
%Inh (NEK4): 14%
%Inh (NEK5): 0%
%Inh (NEK6): 0%
%Inh (NEK7): 0%
%Inh (NEK9): 0%
%Inh (NIK): 11%

CN(C)Cc1ccc(-c2ccc3c(Nc4ccc(Oc5ccccn5)cc4)ccnc3c2)o1 [GW567148]
%Inh (MTOR): 8%
%Inh (MUSK): 0%
%Inh (MYLK2): 0%
%Inh (MYLK4): 0%
%Inh (MYLK): 4%
%Inh (MYO3A): 0%
%Inh (MYO3B): 0%
%Inh (NDR1): 6%
%Inh (NDR2): 0%
%Inh (NEK10): 13%
%Inh (NEK11): 8%
%Inh (NEK1): 0%
%Inh (NEK2): 0%
%Inh (NEK3): 0%
%Inh (NEK4): 21%
%Inh (NEK5): 0%
%Inh (NEK6): 0%
%Inh (NEK7): 0%
%Inh (NEK9): 0%
%Inh (NIK): 12%

FC(F)(F)c1ccc(/C=C/c2cncnc2Nc2ccc3[nH]c(Cc4ccccc4)nc3c2)cc1 [GW709199]
%Inh (MTOR): 28%
%Inh (MUSK): 15%
%Inh (MYLK2): 2%
%Inh (MYLK4): 25%
%Inh (MYLK): 15%
%Inh (MYO3A): 0%
%Inh (MYO3B): 30%
%Inh (NDR1): 21%
%Inh (NDR2): 0%
%Inh (NEK10): 0%
%Inh (NEK11): 9%
%Inh (NEK1): 0%
%Inh (NEK2): 0%
%Inh (NEK3): 30%
%Inh (NEK4): 0%
%Inh (NEK5): 23%
%Inh (NEK6): 13%
%Inh (NEK7): 0%
%Inh (NEK9): 2%
%Inh (NIK): 0%

c1ccc(-c2cnc3nccnn23)cc1 [AH20685]
%Inh (MTOR): 2%
%Inh (MUSK): 2%
%Inh (MYLK2): 0%
%Inh (MYLK4): 0%
%Inh (MYLK): 0%
%Inh (MYO3A): 0%
%Inh (MYO3B): 0%
%Inh (NDR1): 0%
%Inh (NDR2): 0%
%Inh (NEK10): 0%
%Inh (NEK11): 0%
%Inh (NEK1): 0%
%Inh (NEK2): 0%
%Inh (NEK3): 0%
%Inh (NEK4): 16%
%Inh (NEK5): 0%
%Inh (NEK6): 0%
%Inh (NEK7): 0%
%Inh (NEK9): 0%
%Inh (NIK): 0%
